Read-out in assay [1]: Interferon-gamma inducible Protein 10 (IP10), CXCL10 (gene 3627)
In words: BSK_hDFCGF_IP10: BioMAP Diversity Plus: hDFCGF Assay for Interferon-gamma inducible Protein 10 (IP10) Biomarker Activity (AID 2283053). The following applies: primary human foreskin fibroblasts; actives raise or lower the signal. The procedure, abridged:
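IP-10 levels, quantified by ELISA, are taken from human foreskin fibroblast cultures 24 h after chemical treatment, with DMSO serving as negative control and baseline for bidirectional analysis.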

Read-out in assay [2]: Urokinase-type plasminogen activator receptor (uPAR), PLAUR (gene 5329)
As to the kind of experiment: BSK_CASM3C_uPAR: BioMAP Diversity Plus: CASM3C Assay for Urokinase-type plasminogen activator receptor (uPAR) Biomarker Activity (AID 2283054).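 Note: cell-surface uPAR protein level quantified by ELISA.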 Particulars: primary human coronary artery smooth muscle cells; actives raise or lower the signal.

Read-out in assay [3]: Vascular cell adhesion molecule 1 (VCAM1), VCAM1 (gene 7412)
In words: BSK_CASM3C_VCAM1: BioMAP Diversity Plus: CASM3C Assay for Vascular cell adhesion molecule 1 (VCAM1) Biomarker Activity (AID 2283055).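 Note: VCAM-1 protein level quantified by ELISA on the cells.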 Particulars: primary human coronary artery smooth muscle cells; actives raise or lower the signal.

Read-out in assay [4]: Collagen III, COL3A1 (gene 1281)
In words: BSK_hDFCGF_CollagenIII: BioMAP Diversity Plus: hDFCGF Assay for Collagen III Biomarker Activity (AID 2283056). Particulars: primary human foreskin fibroblasts; actives raise or lower the signal. The gist of the method: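 ELISA readout of Collagen III in human dermal (foreskin) fibroblasts, taken 24 h post-treatment. Gain or loss relative to DMSO vehicle fitted in both directions.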

Read-out in assay [5]: Epidermal growth factor receptor (EGFR), EGFR (gene 1956)
In words: BSK_hDFCGF_EGFR: BioMAP Diversity Plus: hDFCGF Assay for Epidermal growth factor receptor (EGFR) Biomarker Activity (AID 2283057). Particulars: primary human foreskin fibroblasts; actives raise or lower the signal. The procedure, abridged:
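Measured by ELISA: EGFR levels on primary human foreskin fibroblasts 24 h after chemical treatment, analysed relative to DMSO with bidirectional fitting.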

Read-out in assay [6]: Interleukin-8 (IL8), CXCL8 (gene 3576)
In words: BSK_hDFCGF_IL8: BioMAP Diversity Plus: hDFCGF Assay for Interleukin-8 (IL8) Biomarker Activity (AID 2283058). The following applies: primary human foreskin fibroblasts; actives raise or lower the signal. The procedure, abridged: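 IL-8 levels read by ELISA at 24 hours after dosing human skin fibroblast cultures. Parallel SRB staining assessed overt cytotoxicity, and gain or loss of signal was fitted against DMSO control.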

The nature of assay [7]: BSK_hDFCGF_Proliferation: Cell Proliferation Assessment in the BioMAP Diversity Plus: hDFCGF Assay (AID 2283059).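 Note: curves fitted for both rise and fall of signal versus DMSO baseline.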 The following applies: primary human foreskin fibroblasts. The gist of the method: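 Total protein read at 560 nm after 0.1% SRB staining of TCA-fixed human skin fibroblasts, […]. Activity is fitted in both directions relative to DMSO as baseline.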

Read-out in assay [8]: Macrophage colony-stimulating factor (MCSF), CSF1 (gene 1435)
In words: BSK_hDFCGF_MCSF: BioMAP Diversity Plus: hDFCGF Assay for Macrophage colony-stimulating factor (MCSF) Biomarker Activity (AID 2283060). The following applies: primary human foreskin fibroblasts; actives raise or lower the signal. The procedure, abridged: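 M-CSF levels read by ELISA at 24 h post-dosing in human skin fibroblasts. Parallel cultures stained with SRB assessed cytotoxicity at the same time point; response fitted in both directions against the DMSO baseline.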

A short description of assay [9]: BSK_hDFCGF_SRB: Viability Assessment in the BioMAP Diversity Plus: hDFCGF Assay (AID 2283061).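 Note: cells exposed to compound for 24 h before the read.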 The following applies: primary human foreskin fibroblasts. The gist of the method:
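Viability was read as total protein: after 10% TCA fixation, wells were stained with 0.1% sulforhodamine B and read at 560 nm. Primary human foreskin fibroblasts were dosed for 24 h, with bidirectional fitting versus DMSO.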

Read-out in assay [10]: TIMP metallopeptidase inhibitor 1 (TIMP1), TIMP1 (gene 7076)
As to the kind of experiment: BSK_hDFCGF_TIMP1: BioMAP Diversity Plus: hDFCGF Assay for TIMP metallopeptidase inhibitor 1 (TIMP1) Biomarker Activity (AID 2283062). The following applies: primary human foreskin fibroblasts; actives raise or lower the signal. The procedure, abridged:
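TIMP-1 measured by ELISA 24 h after chemical dosing of primary human skin fibroblasts, with gain or loss fitted relative to DMSO. Parallel SRB staining (560 nm) monitored overt cytotoxicity.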

Molecules are shown by their SMILES. Where “and” joins values, the source holds several entries; their conditions need not be identical. Equal values may be shown once. Where a structure was tested more than once in an assay, its records may differ in their call. Calls of active or inactive are those of the source. Rule for the calls: active = hit-call score of the fitted dose curve at least 0.9, where 1 is the maximum; inactive = score below 0.9.

The AC50 is the concentration at which the activity in the assay is half-maximal. For `O=C1c2ccc(O)c(O)c2C(=O)c2c(O)ccc(O)c21`, the outcome in [1], in [3], in assay [4], in assay [5], in assay [6] and in [7] was inactive. Also, the outcome in assay [8], in [9] and in [10] was inactive. In [2], the AC50 was 22.4 nM (active).
Take `COCN(COC)c1nc(N(COC)COC)nc(N(COC)COC)n1`: the result in assay [1], in assay [2], in [3], in assay [4], in assay [5] and in assay [6] was inactive. Also, the result in assay [7], in assay [8], in [9] and in [10] was inactive.
Regarding `OCC(CO)(CBr)CBr`, the outcome in assay [1], in assay [2], in assay [3], in assay [4], in [5] and in assay [6] was inactive. The result in [7], in [8], in assay [9] and in assay [10] was inactive.
Regarding `C=CC(=C)CC/C=C(\C)CCC=C(C)C`, the outcome in [1], in [2], in assay [3], in assay [5], in [6] and in assay [8] was inactive. For the same molecule, the result in assay [9] and in assay [10] was inactive. Also, the concentration at half-maximal activity (AC50) is 3.62 µM (active) in assay [4] and 6.49 µM (active) in assay [7].
Regarding `COc1cc(OC)nc(NC(=O)NS(=O)(=O)Nc2ccccc2C(=O)N(C)C)n1`, the result in assay [1], in assay [2], in assay [3], in [4], in assay [5] and in assay [6] was inactive. The outcome in assay [7], in assay [8], in [9] and in assay [10] was inactive.
Take `O=C(CC(=O)C(F)(F)C(F)(F)C(F)(F)F)c1cccs1`: the result in assay [1], in assay [4], in assay [5], in assay [6], in [8] and in [9] was inactive. For the same molecule, in [10], the outcome was inactive. Moreover, the AC50 was 51.8 µM (active) and 50.9 µM (active) in [2]; 40.6 µM (active) and 38.2 µM (active) in assay [3]; 4.23 µM (active) and 4.92 µM (active) in assay [7].
On to `Cc1[nH]nc2c1N=C(c1ccccc1Cl)c1cc([N+](=O)[O-])ccc1N2`, for which the result in assay [1], in [2], in assay [4], in assay [6], in [8] and in [9] was inactive. In assay [10], the outcome was inactive. Moreover, the AC50 in [3] was 9.37 µM (active); in [5], 20 µM (active); in [7], 0.187 µM (active).
As for `O=C(NO)c1ccccc1`, the result in [1], in assay [2], in assay [3], in assay [4], in assay [5] and in assay [6] was inactive. The outcome in [8], in assay [9] and in [10] was inactive. In assay [7], the AC50 is 3.81 µM (active).
Take `O=C(c1ccccc1)c1ccccc1`: the result in [1], in [2], in [3], in [4], in assay [5] and in assay [6] was inactive. The result in [7], in assay [8], in assay [9] and in [10] was inactive.
In the case of `CC(=O)Nc1ccc(O)cc1`, the result in assay [1], in assay [2], in assay [3], in [4], in assay [5] and in assay [6] was inactive. Further, the outcome in [7], in [8], in [9] and in assay [10] was inactive.
For the molecule `CN(C)CCOC(c1ccccc1)c1ccccc1`, in assay [1], the concentration at half-maximal activity (AC50) is 33.6 µM (active). Besides, the result in [2], in assay [3], in [4], in [5], in assay [6] and in assay [7] was inactive. The outcome in assay [9] and in assay [10] was inactive.
As to `CCCCCCCCCCCC`, the half-maximal activity concentration (AC50) was 8.64 µM (active) and 6.71 µM (active) in [1]; 9.2 µM (active) and 5.67 µM (active) in assay [4]; 12.9 µM (active) and 14.6 µM (active) in assay [6]; 11.6 µM (active) and 11.5 µM (active) in assay [7]; 9.32 µM (active) and 10.2 µM (active) in [8]; 8.02 µM (active) and 11.1 µM (active) in assay [9]. Moreover, in assay [10], the AC50 was 7.88 µM (active) and 9.41 µM (active). For the same molecule, the result in assay [2], in assay [3] and in [5] was inactive.
For `Clc1ccc(Nc2nnc(Cc3ccncc3)c3ccccc23)cc1`, the outcome in [1], in [2], in assay [3], in assay [4], in assay [6] and in assay [7] was inactive. For the same molecule, the outcome in [8], in assay [9] and in assay [10] was inactive.
As for `O=S(=O)(O)C(F)(F)C(F)(F)C(F)(F)C(F)(F)C(F)(F)C(F)(F)C(F)(F)C(F)(F)C(F)(F)C(F)(F)F`, the outcome in assay [1], in assay [2], in assay [4], in assay [5], in [6] and in [8] was inactive. Further, in assay [10], the result was inactive. In addition, the AC50 in [3] was 3.55 µM (active) and 2.65 µM (active); in assay [7], 1.46 µM (active) and 1.89 µM (active); in [9], 8.49 µM (active) and 8.79 µM (active); in assay [10] it was 11.5 µM (active).
